Results filed as inconclusive are left out. Activity calls are given as the source filed them. The call rests on the fitted dose curve; in most records, active means well fitted curve in the direction sought with a large enough effect; inconclusive means small, poorly fitted or top-dose-only effect, or another doubt; inactive means no such curve, though single readings can be large; an effect the other way counts as inactive or inconclusive.
Key:
[1] = qHTS of pediatric cancer cell lines to identify multiple opportunities for drug repurposing: Primary screen for LAN-5 cells (AID 1347100); further: potency means the concentration at half of the fitted maximal effect;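 on activity change, negative = cytotoxic: plate controls were DMSO neutral control for no effect and bortezomib positive control for full effect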
Outline: (§1)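 Cells (500-1,000/well) rested 5 h, then received compounds for 48 h; metabolically active cells were measured by CellTiter-Glo luminescence. Final concentrations spanned up to 46 µM (MIPE, 11-point) or 0.59 nM-46 µM (NPC, 8-point) in primary screens, 11-point in follow-ups.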

[2] = qHTS of pediatric cancer cell lines to identify multiple opportunities for drug repurposing: Primary screen for BT-12 cells (AID 1347101); further: nearly all actives have a fitted effect of over 25% in size; further: potency means the concentration at half of the fitted maximal effect;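 on activity change, negative = cytotoxic: plate controls were DMSO for no effect and bortezomib positive control for full effect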
Outline: as §1

[3] = qHTS of pediatric cancer cell lines to identify multiple opportunities for drug repurposing: Primary screen for Rh18 cells (AID 1347102); further: on the % scale 0 is the no-effect control and ±100 the full control effect; nearly all actives have a fitted effect of over 65% in size
Outline: as §1

[4] = qHTS of pediatric cancer cell lines to identify multiple opportunities for drug repurposing: Primary screen for OHS-50 cells (AID 1347103); further: nearly all actives have a fitted effect of over 40% in size; further: potency means the concentration at half of the fitted maximal effect;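 on activity change, negative = cytotoxic: plate controls were DMSO neutral control for no effect and bortezomib positive control for full effect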
Outline: as §1

[5] = qHTS of pediatric cancer cell lines to identify multiple opportunities for drug repurposing: Primary screen for RD cells (AID 1347104);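 further: plate controls were DMSO for no effect and bortezomib for full effect; nearly all actives have a fitted effect of over 55% in size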
Outline: (§2)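 Cells seeded at 500-1,000 cells/well in growth media, rested 5 hours at 37 degrees C, 5% CO2, then dosed; MIPE compounds at 11-point (from 0.78 nM) and NPC at 8-point (from 0.59 nM) final concentrations. Viability by CellTiter-Glo luminescence after 48 hours.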

[6] = qHTS of pediatric cancer cell lines to identify multiple opportunities for drug repurposing: Primary screen for Rh30 cells (AID 1347107); further: series mostly up to about 46 µM; on the % scale 0 is the no-effect control and ±100 the full control effect; nearly all actives have a fitted effect of over 75% in size
Outline: as §1

[7] = qHTS of pediatric cancer cell lines to identify multiple opportunities for drug repurposing: Primary screen for Rh41 cells (AID 1347108);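 further: series mostly up to about 46 µM; luminescence drop marks cytotoxic hits; nearly all actives have a fitted effect of over 70% in size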
Outline: as §2

[8] = qHTS of pediatric cancer cell lines to identify multiple opportunities for drug repurposing: Primary screen for MG 63 (6-TG R) cells (AID 1347105); further: nearly all actives have a fitted effect of over 50% in size; further: potency means the concentration at half of the fitted maximal effect; on activity change, negative = cytotoxic: on the % scale 0 is the no-effect control and ±100 the full control effect
Outline: as §2

[9] = qHTS of pediatric cancer cell lines to identify multiple opportunities for drug repurposing: Primary screen for control Hh wild type fibroblast cells (AID 1347106);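 further: series mostly up to about 46 µM; on the % scale 0 is the no-effect control and ±100 the full control effect; a drop in luminescence marks cytotoxicity and a rise apparent proliferation; nearly all actives have a fitted effect of over 55% in size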
Outline: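 Cells (500-1,000/well) in growth media were settled 5 h at 37 degrees C, then given compounds for 48 h. Viability was read as CellTiter-Glo luminescence. Primary runs used MIPE at 11 points (0.78 nM-46 µM) and NPC at 8 points (0.59 nM-46 µM); follow-ups used 11 points.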

[10] = qHTS of pediatric cancer cell lines to identify multiple opportunities for drug repurposing: Confirmatory screen for NB1643 cells (AID 1347109);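 further: plate controls were DMSO for no effect and bortezomib for full effect; nearly all actives have a fitted effect of over 45% in size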
Outline: as §1

CC1CC(OC(=O)C(O)c2ccccc2)CC(C)(C)N1C (stereo unspecified)
inactive: Potency [1] | Potency [2] | Potency [3] | Potency [4] | Potency [5] | outcome [6] | Potency [7]

Nc1ncnc2c1ncn2[C@@H]1O[C@H](CO)[C@@H](O)[C@H]1O
inactive: Potency [1] | Potency [2] | Potency [3] | Potency [5] | Potency [8] | outcome [9] | outcome [6] | Potency [7]

[Cl][In]([Cl])[Cl]
active: Potency [4] 25.2 µM
inactive: Potency [1] | Potency [2] | Potency [3] | Potency [8] | outcome [9] | outcome [6] | Potency [7]

CCCn1cnc2c1c(=O)n(CCCCC(C)=O)c(=O)n2C
inactive: Potency [1] | Potency [2] | Potency [3] | Potency [4] | Potency [5] | outcome [9] | outcome [6] | Potency [7]

CC1=C(C/C=C(\C)CCC[C@H](C)CCC[C@H](C)CCCC(C)C)C(=O)c2ccccc2C1=O
inactive: Potency [1] | Potency [2] | Potency [3] | Potency [5] | outcome [9] | outcome [6] | Potency [7]

CC(O)CN(CCN(CC(C)O)CC(C)O)CC(C)O (stereo unspecified)
inactive: Potency [1] | Potency [2] | Potency [3] | Potency [4] | Potency [5] | outcome [9] | outcome [6] | Potency [7]

O=c1cc[nH]c(=S)[nH]1
inactive: Potency [1] | Potency [2] | Potency [3] | Potency [4] | Potency [8] | outcome [9] | outcome [6] | Potency [10]

CC(C)(C)C(=O)NCCCC(=O)O
inactive: Potency [1] | Potency [2] | Potency [3] | Potency [4] | Potency [5] | outcome [9] | outcome [6] | Potency [7]

NC(=O)c1ncn([C@@H]2O[C@H](CO)[C@@H](O)[C@H]2O)n1
inactive: Potency [1] | Potency [2] | Potency [3] | Potency [5] | outcome [9] | outcome [6] | Potency [7]

CC(C)C(=O)c1c(C(C)C)nn2ccccc12
inactive: Potency [1] | Potency [2] | Potency [3] | Potency [4] | Potency [5] | outcome [9] | outcome [6] | Potency [7]

CC(C(O)c1ccc(O)cc1)N1CCC(Cc2ccccc2)CC1 (stereo unspecified)
inactive: Potency [1] | Potency [2] | Potency [3] | Potency [5] | outcome [9] | outcome [6] | Potency [7]

CC1=C(/C=C/C(C)=C/C=C/C(C)=C/C(=O)O)C(C)(C)CCC1
active: Potency [4] 0.0309 µM
inactive: Potency [1] | Potency [2] | Potency [3] | Potency [5] | outcome [9] | outcome [6] | Potency [7]

O=C1NS(=O)(=O)c2ccccc21
inactive: Potency [1] | Potency [2] | Potency [3] | Potency [4] | Potency [5] | outcome [9] | outcome [6] | Potency [7]

NCCNCCNCCN
inactive: Potency [1] | Potency [2] | Potency [3] | Potency [4] | Potency [5] | outcome [9] | outcome [6] | Potency [7]

OCC(O)CN1CCN(c2ccccc2)CC1 (stereo unspecified)
inactive: Potency [1] | Potency [2] | Potency [3] | Potency [4] | Potency [5] | outcome [9] | outcome [6] | Potency [7]

O=C(Oc1ccccc1C(=O)O)c1ccccc1O
inactive: Potency [1] | Potency [2] | Potency [3] | Potency [4] | Potency [5] | outcome [9] | outcome [6] | Potency [7]

N[C@H]1C(O)O[C@H](CO)[C@@H](O)[C@@H]1O (stereo partly specified)
inactive: Potency [1] | Potency [2] | Potency [3] | Potency [4] | Potency [5] | outcome [9] | outcome [6] | Potency [7]

CCCCOc1cc(C(=O)OCCN(CC)CC)ccc1N
inactive: Potency [1] | Potency [2] | Potency [3] | Potency [5] | Potency [8] | outcome [6] | Potency [7]

CC(C)(C(=O)O)c1ccc(C(O)CCCN2CCC(C(O)(c3ccccc3)c3ccccc3)CC2)cc1 (stereo unspecified)
inactive: Potency [1] | Potency [2] | Potency [3] | Potency [4] | Potency [5] | outcome [9] | outcome [6] | Potency [7]

Cc1cc(O)cc2c1O[C@](C)(CCC[C@H](C)CCC[C@H](C)CCCC(C)C)CC2
inactive: Potency [1] | Potency [2] | Potency [3] | Potency [4] | Potency [5] | outcome [9] | outcome [6] | Potency [7]

C[C@H]1O[C@H](O[C@H]2[C@H](O)[C@@H](O)[C@@H](O[C@H]3[C@H](O)[C@@H](O)[C@H](O)O[C@@H]3CO)O[C@@H]2CO)[C@H](O)[C@@H](O)[C@@H]1N[C@H]1C=C(CO)[C@@H](O)[C@H](O)[C@H]1O
inactive: Potency [1] | Potency [2] | Potency [3] | Potency [4] | Potency [5] | outcome [9] | outcome [6] | Potency [7]

O=Cc1ccccc1C=O
inactive: Potency [1] | Potency [2] | Potency [3] | Potency [4] | Potency [5] | outcome [9] | outcome [6] | Potency [7]

CC1(C)[C@@H]2CC[C@@]1(C)C(=O)C2
inactive: Potency [1] | Potency [2] | Potency [3] | Potency [4] | Potency [5] | outcome [6] | Potency [7]

Cc1cc2nc3c(=O)[nH]c(=O)nc-3n(C[C@H](O)[C@H](O)[C@H](O)CO)c2cc1C
inactive: Potency [1] | Potency [2] | Potency [3] | Potency [4] | Potency [5] | outcome [9] | outcome [6] | Potency [7]

CC(C)c1c(C(=O)Nc2ccccc2)c(-c2ccccc2)c(-c2ccc(F)cc2)n1CC[C@@H](O)C[C@@H](O)CC(=O)O
inactive: Potency [1] | Potency [5]
active: Potency [2] 1.23 µM | Potency [4] 15.5 µM | Potency [8] 6.68 µM

CC(=O)NC(Cc1ccccc1)C(=O)O (stereo unspecified)
inactive: Potency [1] | Potency [2] | Potency [3] | Potency [4] | Potency [5] | outcome [9] | outcome [6] | Potency [7]

CN1[C@@H]2CC(OC(=O)[C@H](CO)c3ccccc3)C[C@H]1[C@@H]1O[C@@H]12 (stereo partly specified)
inactive: Potency [1] | Potency [2] | Potency [3] | Potency [4] | Potency [8] | outcome [9] | outcome [6]

CCCCN1CCCC[C@H]1C(=O)Nc1c(C)cccc1C
inactive: Potency [1] | Potency [2] | Potency [3] | Potency [5] | Potency [8] | outcome [6] | Potency [7]

COc1cc(C(=O)N2CCOCC2)cc(OC)c1OC
inactive: Potency [1] | Potency [2] | Potency [3] | Potency [4] | Potency [5] | outcome [9] | outcome [6] | Potency [7]

C[C@](N)(Cc1ccc(O)cc1)C(=O)O
inactive: activity change, negative = cytotoxic [1] -5.33% [at 4.84 µM] | activity change, negative = cytotoxic [2] 0.753% [at 6.03 µM] | activity change, negative = cytotoxic [3] 14.1% [at 4.84 µM] | activity change, negative = cytotoxic [4] -5.63% [at 6.18 µM] | activity change, negative = cytotoxic [8] -28.9% [at 4.84 µM] | activity change, negative = cytotoxic [9] 5.39% [at 4.84 µM] | activity change, negative = cytotoxic [6] -4.89% [at 4.84 µM] | activity change, negative = cytotoxic [7] -37.3% [at 4.84 µM] | activity change, negative = cytotoxic [10] 4.45% [at 5.01 µM]

CN(C)CCN(Cc1ccccc1)c1ccccn1
inactive: Potency [1] | Potency [2] | Potency [3] | Potency [5] | outcome [9] | outcome [6] | Potency [7]

CCC(=O)c1ccc(O)cc1
inactive: Potency [1] | Potency [2] | Potency [3] | Potency [4] | Potency [5] | outcome [6] | Potency [7]

CCN(CC)CCNC(=O)c1cc(Cl)c(N)cc1OC
inactive: Potency [1] | Potency [2] | Potency [3] | Potency [4] | Potency [5] | outcome [9] | outcome [6] | Potency [7] | Potency [10]

CC1(C)CO[C@@H](CC(=O)O)CN1
inactive: Potency [1] | Potency [2] | Potency [3] | Potency [4] | Potency [5] | outcome [9] | outcome [6] | Potency [7]

CC(=O)c1ccc2c(c1)N(CCCN(C)C)c1ccccc1S2
inactive: Potency [1] | Potency [2] | Potency [3] | outcome [9] | outcome [6] | Potency [7]

COC(=O)C1=C(C)NC(C)=C(C(=O)OC)C1c1ccccc1[N+](=O)[O-]
inactive: Potency [1] | Potency [2] | Potency [3] | outcome [9] | outcome [6] | Potency [7]

CCCCc1ncc(/C=C(\Cc2cccs2)C(=O)O)n1Cc1ccc(C(=O)O)cc1
inactive: Potency [1] | Potency [2] | Potency [3] | Potency [4] | Potency [5] | outcome [9] | outcome [6] | Potency [7]

CN1CCN(C2Cc3ccccc3Sc3ccc(Cl)cc32)CC1 (stereo unspecified)
active: Potency [1] 9.44 µM | Potency [4] 27.6 µM
inactive: outcome [6]

C[C@]12CC[C@@H]3c4ccc(O)cc4CC[C@H]3[C@@H]1CCC2=O
inactive: Potency [1] | Potency [3] | Potency [5] | Potency [8] | outcome [9] | outcome [6] | Potency [7]

— PubChem BioAssay (NCATS)
